Measurements reported in PMC5540273 (PLoS ONE, 2017).

Columns and labels:
Conditions in all cases: concentration: 1 μM, replicates: in singlicate; n = 1
BIKE = test system: T1, BIKE
T1 construct: gene BMP2K

BLK = test system: BLK
BMPR1A = test system: BMPR1A
BMPR1B = test system: BMPR1B
BMPR2 = test system: BMPR2
BMX = test system: BMX
BRAF = test system: BRAF
BRK = test system: T2, BRK
T2 construct: gene PTK6

BRSK1 = test system: BRSK1
BRSK2 = test system: BRSK2
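Note: KINOMEscan kinase panel screen.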

| SMILES | %Inh (BIKE) [%] | %Inh (BLK) [%] | %Inh (BMPR1A) [%] | %Inh (BMPR1B) [%] | %Inh (BMPR2) [%] | %Inh (BMX) [%] | %Inh (BRAF) [%] | %Inh (BRK) [%] | %Inh (BRSK1) [%] | %Inh (BRSK2) [%] |
| --- | --- | --- | --- | --- | --- | --- | --- | --- | --- | --- |
| COc1ccc(Nc2nccc(N3CCC(NC(=O)c4cc5ccccc5s4)C3)n2)cc1 (centres unmarked) [GSK1379738] | 13 | 0 | 0 | 0 | 11 | 0 | 0 | 0 | 0 | 0 |
| CNCc1ccc2nc(NC(=O)c3ccc(C(C)(C)C)cc3)cn2c1 | 15 | 0 | 17 | 14 | 19 | 0 | 18 | 2 | 9 | 0 |
| COc1ccc(Nc2nccc(-c3ccc(NC(=O)c4cc5cc(F)ccc5[nH]4)cc3)n2)cc1 [GSK1229496] | 33 | 0 | 0 | 0 | 21 | 16 | 0 | 16 | 0 | 0 |
| CNC(=O)c1ccc(C)c(-n2c(C)cc(OCc3ccc(F)cc3F)c(Br)c2=O)c1 | 3 | 0 | 39 | 0 | 0 | 0 | 0 | 0 | 0 | 0 |
| Cc1ccc(NC(=O)Nc2ccc(Cl)c(C(F)(F)F)c2)cc1-c1ccc(C(=O)Nc2ccncc2)cc1 [GSK1398470] | 8 | 7 | 6 | 0 | 0 | 21 | 73 | 29 | 7 | 0 |
| Cc1ccc(NC(=O)Nc2ccccc2)cc1-c1ccc(C(=O)Nc2ccncc2)cc1 [GSK1398471] | 20 | 33 | 0 | 0 | 0 | 18 | 32 | 15 | 9 | 2 |
| Cc1cccc2c(-c3ccncn3)c(-c3ccc(F)cc3)nn12 [GW515532] | 10 | 33 | 0 | 0 | 0 | 0 | 22 | 0 | 6 | 10 |
| COc1cccc(CNC(=O)NC2CCN(c3ccnc(Nc4ccc(F)cc4)n3)C2)c1 (centres unmarked) [GSK1379723] | 19 | 0 | 0 | 0 | 3 | 7 | 10 | 17 | 0 | 0 |
| CCCCc1nn2ncccc2c1-c1ccnc(NC2CC2)n1 [GW684374] | 23 | 0 | 0 | 0 | 0 | 4 | 7 | 0 | 0 | 0 |
| CC(C)c1cc(-c2ccc3c(N)n[nH]c3c2)nc(N)n1 [GSK2250882] | 72 | 5 | 0 | 0 | 4 | 18 | 0 | 14 | 40 | 22 |
| CN1c2ccc(-c3ccc(C(N)=O)cc3)cc2-c2[nH]ncc2S1(=O)=O | 9 | 6 | 0 | 0 | 0 | 0 | 0 | 0 | 0 | 6 |
| Nc1cccc(-c2ccc3c(N)n[nH]c3c2)n1 [GSK2192730] | 74 | 0 | 2 | 16 | 0 | 1 | 0 | 0 | 55 | 37 |
| Cn1cnc2c(N)ncnc21 [SKF-97623] | 0 | 0 | 0 | 0 | 0 | 0 | 0 | 0 | 24 | 0 |
| Cc1c(Cn2c3ccccc3n3c(=O)cc(N4CCOCC4)nc23)cccc1C(F)(F)F [GSK2306394] | 7 | 34 | 0 | 0 | 0 | 0 | 8 | 3 | 0 | 0 |
| Fc1ccc(-c2nc[nH]c2-c2ccncc2)cc1 [SB-217360] | 0 | 25 | 0 | 0 | 22 | 0 | 50 | 0 | 0 | 0 |
| CC(=O)c1c(C)c2cnc(Nc3ccn(C)n3)nc2n(C2CCCC2)c1=O | 22 | 0 | 0 | 0 | 0 | 0 | 3 | 8 | 0 | 0 |

| SMILES | %Inh (BIKE) [%] | %Inh (BLK) [%] | %Inh (BMPR1A) [%] | %Inh (BMPR1B) [%] | %Inh (BMPR2) [%] | %Inh (BMX) [%] | %Inh (BRAF) [%] | %Inh (BRK) [%] | %Inh (BRSK1) [%] | %Inh (BRSK2) [%] |
| --- | --- | --- | --- | --- | --- | --- | --- | --- | --- | --- |
| COc1nccc(-c2c(-c3ccc(F)cc3)ncn2CCCN2CCOCC2)n1 [SB-282852] | 0 | 0 | 0 | 0 | 25 | 0 | 20 | 0 | 0 | 0 |
| FC(F)(F)c1ccccc1-c1cc(-c2c[nH]nc2-c2ccccn2)ccn1 [GW679396] | 24 | 1 | 13 | 0 | 7 | 0 | 0 | 20 | 0 | 0 |
| CNc1nc(-c2ccc3c(N)n[nH]c3c2)cc(N2C[C@@H](C(=O)NC3CCCCC3)OC[C@H]2C)n1 [GSK2375584] | 24 | 0 | 0 | 0 | 0 | 23 | 0 | 14 | 14 | 19 |
| O=C1NC(=O)C(c2ccc(Cl)cc2)=C1Nc1cccc(Cl)c1 [SB-317651] | 0 | 12 | 0 | 0 | 0 | 3 | 0 | 0 | 0 | 1 |
| Cc1nccc(-c2c(-c3ccc(F)cc3)ncn2CCCN2CCOCC2)n1.Cl [SB-282975] | 15 | 12 | 26 | 8 | 41 | 31 | 10 | 13 | 0 | 17 |
| Cc1ccc(NC(=O)c2ccc(Cl)cc2)cc1-c1ccc(C(=O)Nc2ccncc2)cc1 [GSK1398467] | 13 | 1 | 0 | 0 | 0 | 8 | 0 | 0 | 0 | 18 |
| Cn1cncc1C(=O)NC1CCN(c2ccnc(Nc3ccc(F)cc3)n2)C1 (centres unmarked) [GSK1379717] | 7 | 0 | 5 | 0 | 6 | 0 | 0 | 0 | 1 | 0 |
| O=C(Nc1n[nH]c2cc(-c3ccsc3)ccc12)C1CC1 [SB-732932] | 54 | 0 | 27 | 22 | 32 | 15 | 9 | 0 | 59 | 61 |
| Nc1nccc(-c2c(-c3ccc(F)cc3)ncn2C2CCN(Cc3ccccc3)CC2)n1 [SB-219980] | 0 | 0 | 0 | 2 | 0 | 0 | 0 | 0 | 0 | 0 |
| CS(=O)(=O)CCNCc1nc(-c2ccc3ncnc(Nc4ccc(OCc5ccccc5)c(Cl)c4)c3c2)cs1.Cl [GW582764] | 0 | 48 | 0 | 0 | 15 | 0 | 2 | 3 | 0 | 0 |
| COC(=O)c1cccc(NC(=O)NC2CCN(c3ccnc(Nc4ccc(F)cc4)n3)C2)c1 (centres unmarked) [GSK1379725] | 20 | 26 | 0 | 0 | 0 | 0 | 0 | 8 | 0 | 0 |
| Cc1ccc(NC(=O)Nc2ccccc2F)cc1-c1ccc(C(=O)Nc2ccncc2)cc1 [GSK1398477] | 28 | 51 | 7 | 0 | 0 | 29 | 20 | 34 | 15 | 13 |
| Fc1ccc(-c2nc3n(c2-c2ccncc2)CCS3)cc1 [GI98581] | 32 | 45 | 0 | 0 | 0 | 12 | 0 | 13 | 0 | 0 |
| COC(=O)c1cccc(NC(=O)NC2CCN(c3ccnc(Nc4ccc(OC)cc4)n3)C2)c1 (centres unmarked) [GSK1379746] | 6 | 0 | 9 | 0 | 26 | 3 | 7 | 28 | 0 | 0 |
| Cc1ccccc1-c1cc(-c2c[nH]nc2-c2ccccn2)ccn1 [GW680061] | 2 | 32 | 0 | 0 | 7 | 1 | 6 | 18 | 0 | 0 |
| O=C(Nc1n[nH]c2nc(-c3ccco3)c(Br)cc12)C1CCN(Cc2ccccc2)C1.O=C(O)[C@H](O)[C@@H](O)C(=O)O (centres unmarked) [SB-742034] | 0 | 0 | 32 | 10 | 16 | 0 | 0 | 9 | 18 | 37 |
